This is a sample that favours compounds with a hit; in the whole collection about 1.2% have one here.
KCNH2 3.1 inh = KCNH2 3.1 (human) potassium channel inhibition; U2OS KCNH2 3.1, thallium flux FluxOr; active compounds read low; activity change, % (tested at about 1.8 µM); 340,000 tested, 0.95% active;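 active = maximum activity change below -70%; inconclusive = maximum activity change from -70% to -50%; inactive = maximum activity change above -50%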;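 also: thallium influx rate constant from kinetic fluorescence after stimulation buffer; % is scaled to controls: 0 for no effect and ±100 for the full control effect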
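Channel expression came from 3.1 mutant virus (1.77 x 10^8 /mL) applied to suspended U2OS cells for 4 h. Flux was tracked with FluxOr dye plus Red40 quencher, and kinetic rate constants normalized to controls.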
IDH1 R132H inh = blocks human mutant IDH1 R132H enzyme | AID 602179 | O75874 | IDH1-R132H enzyme, NADPH consumption, diaphorase/resazurin fluorescence | Potency, µM (series often up to 76.6 µM), inactives show at the highest dose activity change, negative = inhibition, usual class: inhibitors | 390,000 tested, 0.093% active; also: potency is read from the fitted curve at half-maximal effect; % is scaled to controls: 0 for no effect and ±100 for the full control effect; nearly all actives have a fitted effect of over 65% in size
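IDH1-R132H (0.5 ug/mL) preincubated 30 min with compound, then NADPH (0.016 mM) and alpha-KG (2 mM) added; 80 min at RT, pH 7.5. Remaining NADPH coupled via diaphorase/resazurin to fluorescence (540/590 nm); concentration-response curves normalized to no-enzyme control.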
hERG WT inh = KCNH2 (human, wildtype) channel inhibition; Q12809; U2OS, BacMam KCNH2, thallium flux FluxOr; active compounds read low; activity change, % at 1.84 µM; 340,000 tested, 0.37% active; AID 720551;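 active = maximum activity change below -70%; inconclusive = maximum activity change between -70% and -50%; inactive = maximum activity change above -50%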; also: % is scaled to controls: 0 for no effect and ±100 for the full control effect
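U2OS cells transduced with wild-type KCNH2 virus are loaded with FluxOr dye for 45 min, and thallium flux is measured in kinetic reads before and after stimulation buffer. Rate constants are normalized to DMSO controls.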
Anesthetic bind = candidate novel general anesthetic via apoferritin binding; Potency, µM (highest dose often 77.5 µM), without a hit: at the highest dose activity change, negative = displacement, actives largely listed as inhibitors; P02791; 350,000 tested, 0.074% active; apoferritin/1-aminoanthracene competitive binding, fluorescence; also: potency is read from the fitted curve at half-maximal effect; % is scaled to controls: 0 for no effect and ±100 for the full control effect; nearly all actives have a fitted effect of over 20% in size
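10 uM apoferritin + 50% sat. 1-AMA, PBS; cpd 10 min RT; Ex380/Em535 endpoint; normalized to free probe vs complex; 4-param Hill fit; propofol titration as pos. ctrl.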
ASM inhibitor = inhibitors of human secretory acid sphingomyelinase; P17405; placental ASM, HMU-PC fluorogenic substrate, 60 min; Potency, µM (titrated, usually from 57.5 µM), for the others: top-dose activity change, negative = inhibition, most hits filed as inhibitors; 340,000 tested, 0.006% active; also: potency is read from the fitted curve at half-maximal effect
Target sequence (P17405 47-631 limits assumed): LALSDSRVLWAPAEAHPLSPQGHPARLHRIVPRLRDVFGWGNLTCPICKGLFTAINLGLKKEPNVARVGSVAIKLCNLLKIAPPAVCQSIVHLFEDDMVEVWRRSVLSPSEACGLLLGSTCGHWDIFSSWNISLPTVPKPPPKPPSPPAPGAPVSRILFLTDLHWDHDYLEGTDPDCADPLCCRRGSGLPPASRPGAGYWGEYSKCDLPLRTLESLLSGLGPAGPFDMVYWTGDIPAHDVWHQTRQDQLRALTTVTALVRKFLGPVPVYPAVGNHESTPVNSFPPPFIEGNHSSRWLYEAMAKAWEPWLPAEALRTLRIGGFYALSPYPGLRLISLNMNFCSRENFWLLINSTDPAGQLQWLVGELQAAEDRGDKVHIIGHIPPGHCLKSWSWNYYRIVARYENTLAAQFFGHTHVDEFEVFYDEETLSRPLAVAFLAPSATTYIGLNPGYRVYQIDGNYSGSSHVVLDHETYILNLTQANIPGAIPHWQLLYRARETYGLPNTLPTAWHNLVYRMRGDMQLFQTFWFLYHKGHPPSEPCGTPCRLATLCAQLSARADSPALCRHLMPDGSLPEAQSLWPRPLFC
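qHTS format. ASM enzyme prepared from human placenta hydrolyses the fluorogenic substrate HMU-PC0 (9 uM final) over 60 min at 37 °C after a 10 min compound preincubation.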
* = called active by the depositor; i = inactive; ? = inconclusive; . = not tested or not shown; [ ] = dose if it differs, or a comment. Unless noted, calls follow the shape of the dose curve; as a rule, active = well fitted inhibition curve with a large enough effect; inconclusive = small, poorly fitted or top-dose-only effect; inactive = no such curve, though single readings can be large or run the other way.

SMILES	KCNH2 3.1 inh	IDH1 R132H inh	hERG WT inh	Anesthetic bind	ASM inhibitor
C/C(CCN1CCCCc2nc(C)c(C)cc21)=N\OC[C@@H](O)[C@@H]1O[C@@H]2OC(C)(C)O[C@@H]2[C@H]1O	.	.	.	-4%[15.3 µM]	.
N=c1ncn(C2OC(CO)C(O)C2O)c2nc(Br)[nH]c12 (centres undefined)	-168*	-14%	-228*	.	.
Cc1cc(C)nc(/N=C(\N)Nc2ccc(-c3ccccc3)cc2)n1	-80*	-3%	32	?	-2%
Cc1c(Br)c([N+](=O)[O-])nn1CC(=O)N1CCc2ccccc21	19	3%	-4	-12%	-3%
N#Cc1cccc(Oc2ccc(S(=O)(=O)N3CCCC3)cn2)c1	?	-5%	-89*	.	1%
Cc1ccc(S(=O)(=O)Nc2cc(C(F)(F)F)ccc2N2CCOCC2)cc1C	-92*	5%	-5	-16%	-8%
Cc1ccc(-c2nn3c(C)nnc3s2)cc1NC(=O)C(C)C	1	-21%	5	-8%	-3%
OCCC1CN(Cc2ccc(F)cc2Cl)CCN1CCc1ccccc1 (centres undefined)	-72*	-7%	15	-8%	1%
COCCn1c(-c2ccc(C)cc2)nc2oc3cc(OC)ccc3c(=O)c2c1=O	-8	16%	6	5%	-3%
Cc1cc(/C=C(/C#N)c2nc3ccccc3[nH]2)c(C)n1-c1cccc([N+](=O)[O-])c1	-134*	-4%	-116*	-22%	-22%
CCN(CC)CCOC(=O)C(Cc1ccco1)Cc1cccc2ccccc12 (centres undefined)	-74*	4%	-7	.	-2%
O=C(/C=N/O)NCCCCNC(=O)/C=N/O	.	.	.	-3%[15.3 µM]	.
CC(=O)c1c(C)[nH]c(C(=O)N2CCN(C(=O)c3ccco3)CC2)c1C	-211*	6%	-1	13%	0%
Cc1ccc(CNC(=O)c2cc3c(=O)n4ccccc4nc3n(CC3CCCO3)c2=N)cc1 (centres undefined)	-71*	0%	-24	8%	495%
CCc1cccc(C)c1NC(=O)c1cc(S(=O)(=O)N(C)Cc2ccccc2)ccc1F	.	15%	.	26%	.
CCC(Sc1nc(C)cc(C)n1)C(=O)NC1=NN=C(c2ccc(C)cc2)CS1 (centres undefined)	-3	46µM*	15	?	-7%
OC(COc1ccc2c(c1)CCC2)CN1CCN(c2ccccc2F)CC1 (centres undefined)	-25	5%	15	-16%	5%
OC(CNCCc1ccccc1)COc1ccc(OCC(O)CNCCc2ccccc2)cc1 (centres undefined)	-13	-18%	-3	0%	4%
OCC1(CCc2ccccc2)CCN(Cc2ccccc2Cl)CC1	-80*	0%	30	-17%	-1%
Cc1ccccc1CNC(=O)c1sc2ncnc(N(C)C3CCCCC3)c2c1C	.	8%	.	-16%	.
CN(Cc1ccccc1)C(=O)c1ccc2c(c1)N(Cc1ccccc1F)C(=O)c1ccccc1S2(=O)=O	.	6%	.	4%	.
O=C(Nc1ccnn1C1CCN(CC2CC=CCC2)CC1)c1ccccc1Cl (centres undefined)	-79*	-5%	23	3%	0%
O=C(NCc1ccc(Cl)cc1)C1CCN(S(=O)(=O)c2ccc3c(c2)CCCN3C(=O)C2CCC2)CC1	.	0%	.	29%	.
CCC(=O)c1ccc(OCC(O)CN2CCOCC2)cc1 (centres undefined)	3	10%	15	7%	1%
COc1ccc(NC(=O)CSc2nc(=O)n(CCN3CCOCC3)c3c2CCCC3)c(OC)c1	-120*	3%	12	.	3%
SMILES	KCNH2 3.1 inh	IDH1 R132H inh	hERG WT inh	Anesthetic bind	ASM inhibitor
CCc1ccc(NS(=O)(=O)c2[nH]ncc2C(=O)OC)cc1	.	-3%	.	5%	.
Cc1ccc(CNc2ccc(N3CCOCC3)cc2)cc1	-7	18%	-1	?	3%
S=C(NCc1ccccc1)N1CCN(c2ccccc2)CC1	-74*	-4%	0	-3%	2%
Cc1cccc(-c2nnc(C(C)Nc3cccc(C(=O)NC4CC4)c3)o2)c1 (centres undefined)	-73*	9%	7	.	.
Cc1ccc(C)c(NC(=O)CCN2CC(C)CC(C)C2)c1 (centres undefined)	-73*	-6%	-2	-4%	1%
COc1ccccc1Cc1nc2ccccc2nc1SCC(=O)Nc1cccc(Cl)c1C	.	-21%	.	5%	.
CN(C)CCN(Cc1ccco1)C(=O)c1oc2ccccc2c1NC(=O)COc1ccccc1	-95*	0%	-33	-3%	0%
COCCNc1nc(C)nc2c1nc(-c1ccccc1)n2CCCN1CCCCC1C (centres undefined)	.	.	.	-8%	.
COc1ccc(NC(=O)CSC2=Nc3ccccc3C3=NC(CCC(=O)NCc4ccc(F)cc4)C(=O)N23)cc1Cl (centres undefined)	.	-11%	.	-18%	.
CCOC(=O)c1ccc(N2C(=O)c3n[nH]c(-c4ccco4)c3C2c2cccc(F)c2)cc1 (centres undefined)	.	-19%	.	-20%	.
c1ccc2c(-c3nc4ccccc4[nH]3)cccc2c1	-122*	-5%	16	.	.
COc1ccc(N2CCN(Cc3nc4c(c(=O)[nH]c(=O)n4C)n3Cc3ccccc3F)CC2)cc1	.	-22%	.	3%	.
O=C(c1ccc2c(c1)OCCCO2)N1CCCCC1	-109*	-5%	-2	1%	1%
O=C(Nc1nc(-c2cccc3ccccc23)cs1)c1ccc2c(c1)S(=O)(=O)c1ccccc1C2=O	-106*	-3%	-33	-9%	-1%
COc1cccc(CN2CC(C(=O)NCCCc3ccncc3)CCC2=O)c1 (centres undefined)	-4	5%	-7	-5%	1%
COC(=O)c1cc(S(=O)(=O)NCC2CCN(Cc3ccc(Cl)cc3)CC2)c[nH]1	?	-20%	-34	-8%	-2%
CCCCC(C)Sc1nc2c([nH]1)c(=S)n(C)c(=O)n2C (centres undefined)	?	-3%	-144*	.	-7%
CSc1ccccc1C(=O)N1CCC(CCC(=O)NC2CC2)CC1	7	21%	2	-3%	i
O=C(Cn1cnc2ccccc2c1=O)Nc1nc2ccccc2s1	-97*	1%	-3	-5%	5%
CCOC(=O)O[C@]1(C(=O)COC(=O)CC)CC[C@@H]2[C@@H]3CCC4=CC(=O)C=C[C@@]4(C)[C@H]3[C@H](O)C[C@]21C	.	.	.	-3%[29.3 µM]	.

Screening data (PubChem BioAssay)
